PubChem BioAssay (Tox21)
Records with an inconclusive call do not appear. Calls of active or inactive are those of the source. Calls come from the whole dose curve; as a rule, active = well fitted cell-killing curve with a large enough effect in the repeat runs; inconclusive = weak or mixed curves; inactive = no such curve, though single readings can be large or run the other way.

Assay: qHTS assay for identifying genotoxic compounds that show differential cytotoxicity against isogenic chicken DT40 cell lines with known DNA damage response pathways - Rad54/Ku70 mutant cell line (AID 743015); note: nearly all actives have a fitted effect of over 60% in size
Conditions: DT40 Rad54/Ku70 mutant viability, CellTiter-Glo, 40 h; series mostly up to 66.8 µM; activity change, negative = cytotoxicity: at the top concentration
% is set by controls: 0 for no effect and ±100 for the full control effect; potency is the fitted concentration of half-maximal effect.

SMILES	Potency	activity change, negative = cytotoxicity
C=C1/C(=C\C=C2/CCC[C@]3(C)[C@@H]([C@H](C)OCCC(C)(C)O)CC[C@@H]23)C[C@@H](O)C[C@@H]1O	13.3 µM (active)	–
CCCC1([C@H](O)C/C=C/[C@H]2[C@H](O)CC(=O)[C@@H]2CCCCCCC(=O)OC)CCC1	13.3 µM (active)	–
C[C@H](/C=C/[C@H](C)C(C)(C)O)[C@H]1CC[C@H]2/C(=C/C=C3C[C@@H](O)C[C@H](O)C3)CCC[C@]12C	–	11.8% (inactive)
CCCCCCCC(=O)CC[C@@H]1[C@@H](C/C=C\CCCC(=O)OC(C)C)[C@@H](O)C[C@H]1O	13.3 µM (active)	–
CC(CN(C)C)CN1c2ccccc2Sc2ccc(C(F)(F)F)cc21 (stereo not given)	9.44 µM (active)	–
CCc1ccc2c(c1)N(CC(C)CN(C)C)c1ccccc1S2 (stereo not given)	8.41 µM (active)	–
CC[C@@]1(O)C(=O)OCc2c1cc1n(c2=O)Cc2cc3c([N+](=O)[O-])cccc3nc2-1	0.0841 µM (active)	–
O=[N+]([O-])c1c(Cl)cccc1-c1c[nH]cc1Cl	26.6 µM (active)	–
CC[C@@H](C(=O)[C@@H](C)[C@@H](O)[C@H](C)[C@@H]1O[C@@H]([C@@H](CC)C(=O)O)CC[C@@H]1C)[C@H]1O[C@]2(C=C[C@@H](O)[C@]3(CC[C@@](C)([C@H]4CC[C@](O)(CC)[C@H](C)O4)O3)O2)[C@H](C)C[C@@H]1C	1.19 µM (active)	–
CC(C)N=c1cc2n(-c3ccc(Cl)cc3)c3ccccc3nc-2cc1Nc1ccc(Cl)cc1	12.7 µM (active)	–
CCN(CC)CCOc1ccc(-c2nc3cc(Cl)ccc3s2)cc1	1.06 µM (active)	–

Assay: qHTS assay to identify small molecule antagonists of the androgen receptor (AR) signaling pathway - cell viability counter screen (AID 743033; note: nearly all actives have a fitted effect of over 45% in size)
Conditions: AR-bla HEK293 viability, CellTiter-Glo luminescence, 16 h; series mostly up to 58.5 µM; activity change, negative = cytotoxicity: at the top concentration

SMILES	activity change, negative = cytotoxicity	Potency
C=C1C(=C/C=C2\CCC[C@]3(C)[C@@H]([C@H](C)CCCC(C)(C)O)CC[C@@H]23)C[C@@H](O)C[C@@H]1O	-14.1% (inactive)	–
CC(C)[C@@H](N)C(=O)O	0.194% (inactive)	–
CCCCCCCCCCCCCCCC(=O)OC[C@@H](COP(=O)([O-])OCC[N+](C)(C)C)OC(=O)CCCCCCCCCCCCCCC	-0.378% (inactive)	–
CCC(=O)O[C@H]1CC[C@H]2[C@@H]3CCc4cc(O)ccc4[C@H]3CC[C@]12C	-2.86% (inactive)	–
COc1cc(/C=C/C(=O)N2CCN(CC(=O)N3CCCC3)CC2)cc(OC)c1OC	-25.7% (inactive)	–
Cc1nnc(C(C)C)n1C1C[C@H]2CC[C@@H](C1)N2CC[C@H](NC(=O)C1CCC(F)(F)CC1)c1ccccc1 (stereo not given in full)	-1.54% (inactive)	–
CC1=C(/C=C/C(C)=C/C=C/C(C)=C/C=C/C=C(C)/C=C/C=C(C)/C=C/C2=C(C)C[C@@H](O)CC2(C)C)C(C)(C)C[C@H](O)C1	-27.3% (inactive)	–
O=C(O)CCC/C=C\C[C@@H]1[C@@H](/C=C/[C@@H](O)COc2cccc(Cl)c2)[C@H](O)C[C@@H]1O	-16.9% (inactive)	–
COc1cc([C@@H]2c3cc4c(cc3C(O[C@@H]3O[C@@H]5COC(c6cccs6)O[C@H]5[C@H](O)[C@H]3O)C3COC(=O)[C@@H]32)OCO4)cc(OC)c1O (stereo not given in full)	–	0.301 µM (active)
CCCCCCCCCCCCCCCC(=O)O[C@@H]1CC(C)=C(/C=C/C(C)=C/C=C/C(C)=C/C=C/C=C(C)/C=C/C=C(C)/C=C/C2=C(C)C[C@@H](OC(=O)CCCCCCCCCCCCCCC)CC2(C)C)C(C)(C)C1	-2.39% (inactive)	–
CO[C@H]1C[C@@H]2CC[C@@H](C)[C@@](O)(O2)C(=O)C(=O)N2CCCC[C@H]2C(=O)O[C@H]([C@H](C)C[C@@H]2CC[C@@H](OC(=O)C(C)(CO)CO)[C@H](OC)C2)CC(=O)[C@H](C)/C=C(\C)[C@@H](O)[C@@H](OC)C(=O)[C@H](C)C[C@H](C)/C=C/C=C/C=C/1C	5.28% (inactive)	–
C=C1C(=O)O[C@H]2[C@H]1CC/C(C)=C\CC[C@@]1(C)O[C@@H]21	–	23.9 µM (active)
CCCCCCCCCCCCCCCCSCC(COC)COP(=O)([O-])OCC[N+](C)(C)C (stereo not given)	-9.74% (inactive)	–
OCC(S)CS (stereo not given)	-20.3% (inactive)	–
CO[C@H]1C=CO[C@@]2(C)Oc3c(C)c(O)c4c(O)c(c(/C=N/N5CCN(C6CCCC6)CC5)c(O)c4c3C2=O)NC(=O)/C(C)=C\C=C[C@H](C)[C@H](O)[C@@H](C)[C@@H](O)[C@@H](C)[C@H](OC(C)=O)[C@@H]1C	-9.76% (inactive)	–
NC(=O)C[C@@H](N)C(=O)O	6.74% (inactive)	–
CO[C@@]1(NC(=O)C2SC(=C(C(N)=O)C(=O)O)S2)C(=O)N2C(C(=O)O)=C(CSc3nnnn3C)CS[C@@H]21 (stereo not given in full)	-20.8% [at 27 µM] (inactive)	–

SMILES	activity change, negative = cytotoxicity	Potency
CC(C)C(=O)OCC(=O)[C@@]12O[C@H](C3CCCCC3)O[C@@H]1C[C@H]1[C@@H]3CCC4=CC(=O)C=C[C@]4(C)[C@H]3[C@@H](O)C[C@@]12C	10.1% (inactive)	–
C#C[C@]1(O)CC[C@H]2[C@@H]3CCC4=CCCC[C@@H]4[C@H]3C(=C)C[C@@]21CC	1.53% (inactive)	–
CN(C)C(=O)CCSC(SCCC(=O)O)c1cccc(/C=C/c2ccc3ccc(Cl)cc3n2)c1 (stereo not given)	-28.4% (inactive)	–
CC(C)Cc1ccc([C@@H](C)C(=O)NS(C)(=O)=O)cc1	4.42% (inactive)	–
CCOc1ccc(N=Nc2ccc(N)cc2N)cc1	-15.9% (inactive)	–
C=CC[C@@H]1/C=C(\C)C[C@H](C)C[C@H](OC)[C@H]2O[C@@](O)(C(=O)C(=O)N3CCCC[C@H]3C(=O)O[C@H](/C(C)=C/[C@@H]3CC[C@@H](O)[C@H](OC)C3)[C@H](C)[C@@H](O)CC1=O)[C@H](C)C[C@@H]2OC	14.1% (inactive)	–
Nc1ncnc2c1ncn2[C@@H]1O[C@H](COP(=O)(O)OP(=O)(O)OP(=O)(O)O)[C@@H](O)[C@H]1O	16.1% (inactive)	–
CC(C)N1CCN(c2ccc(OC[C@H]3CO[C@](Cn4cncn4)(c4ccc(Cl)cc4Cl)O3)cc2)CC1	-27.9% [at 27 µM] (inactive)	–
C=C1/C(=C\C=C2/CCC[C@]3(C)[C@@H]([C@H](C)OCCC(C)(C)O)CC[C@@H]23)C[C@@H](O)C[C@@H]1O	-28.9% (inactive)	–
CCCC1([C@H](O)C/C=C/[C@H]2[C@H](O)CC(=O)[C@@H]2CCCCCCC(=O)OC)CCC1	–	16.9 µM (active)
C[C@H](/C=C/[C@H](C)C(C)(C)O)[C@H]1CC[C@H]2/C(=C/C=C3C[C@@H](O)C[C@H](O)C3)CCC[C@]12C	1.29% (inactive)	–
CC(CN(C)C)CN1c2ccccc2Sc2ccc(C(F)(F)F)cc21 (stereo not given)	-17.4% (inactive)	–
CC[C@@]1(O)C(=O)OCc2c1cc1n(c2=O)Cc2cc3c([N+](=O)[O-])cccc3nc2-1	-25.5% (inactive)	–
O=[N+]([O-])c1c(Cl)cccc1-c1c[nH]cc1Cl	-47.1% (inactive)	–
CC[C@@H](C(=O)[C@@H](C)[C@@H](O)[C@H](C)[C@@H]1O[C@@H]([C@@H](CC)C(=O)O)CC[C@@H]1C)[C@H]1O[C@]2(C=C[C@@H](O)[C@]3(CC[C@@](C)([C@H]4CC[C@](O)(CC)[C@H](C)O4)O3)O2)[C@H](C)C[C@@H]1C	–	1.51 µM (active)
CC(C)N=c1cc2n(-c3ccc(Cl)cc3)c3ccccc3nc-2cc1Nc1ccc(Cl)cc1	-3.32% [at 27 µM] (inactive)	–
CCN(CC)CCOc1ccc(-c2nc3cc(Cl)ccc3s2)cc1	–	23.9 µM (active)
